Results published in the supplement of paper PMC12067926.
Values without a mark were called inactive.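 The calls were made as follows: active = growth AUC significantly below the DMSO wells by Dunnett test; inactive = the rest.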

What was measured:
Assay in all cases: relative growth (AUC of 72 h growth curve relative to DMSO control, dAUC) (ratio); higher = more growth (less inhibition), active = hit call of the paper
Settings in all cases: 20 µM
[1] = tested on: Prolinoborus 1 (Prolinoborus fasciculus)
Procedure, shortened: (§1)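 For relative growth (dAUC), the spline-integrated area under the growth curve was divided by the mean of the DMSO controls. Results were averaged over three biological replicates. Each replicate used a 1:100 dilution, into 96-well plates holding each chemical at 20 µM (1% DMSO), of isolates from Icelandic stream sediments and Silwood Park soil or whole sediment communities that had been grown to carrying capacity in Luria–Bertani medium. Plates were shaken briefly before each hourly A600 reading over 72 h.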

[2] = tested on: Pseudomonas 1 (Pseudomonas baetica)
Procedure, shortened: as §1

[3] = tested on: Pseudomonas 2 (Pseudomonas vancouverensis)
Procedure, shortened: as §1

[4] = tested on: Pseudomonas 3 (Pseudomonas mandelii)
Procedure, shortened: as §1

[5] = tested on: Pseudomonas 4 (Pseudomonas peli)
Procedure, shortened: as §1

[6] = tested on: Pseudomonas 5 (Pseudomonas baetica)
Procedure, shortened: as §1

[7] = tested on: Pseudomonas 6 (Pseudomonas sp.)
Procedure, shortened: as §1

[8] = tested on: Rhizobium 1 (Rhizobium herbae)
Procedure, shortened: as §1

[9] = tested on: Serratia 1 (Serratia sp. 2015-2462-01)
Procedure, shortened: as §1

[10] = tested on: Sphingomonas 2 (Sphingomonas sp.)
Procedure, shortened: as §1

Structure (SMILES) | relative growth [1] | relative growth [2] | relative growth [3] | relative growth [4] | relative growth [5] | relative growth [6] | relative growth [7] | relative growth [8] | relative growth [9] | relative growth [10]
CC(C)N(C)S(=O)(=O)NC(=O)c1cc(-n2c(=O)cc(C(F)(F)F)n(C)c2=O)c(F)cc1Cl | 0.979 | 1.01 | 1.02 | 1.04 | 1.02 | 1.06 | 1.07 | 1.05 | 0.977 | 1.07
CO/C=C(/C(=O)OC)c1ccccc1COc1cccc(C(F)(F)F)n1 | 0.929 | 1.02 | 0.958 | 0.991 | 0.97 | 1.05 | 1.11 | 0.96 | 0.966 | 1
CCOP(=S)(OCC)Oc1cc(C)nc(C(C)C)n1 | 0.91 | 0.877 | 1.01 | 1.04 | 0.919 | 0.98 | 1.12 | 0.904 | 0.958 | 0.988
CCc1nn(C)c(C(=O)NCc2ccc(Oc3ccc(C)cc3)cc2)c1Cl | 0.978 | 1.08 | 1.02 | 1.01 | 0.987 | 1.01 | 1.05 | 0.941 | 1.07 | 1.04
COc1cc(OC)nc(NC(=O)NS(=O)(=O)c2ncccc2C(=O)N(C)C)n1 | 0.999 | 0.988 | 1 | 1.01 | 0.993 | 0.996 | 0.943 | 0.992 | 1 | 1
COc1ncc(F)c2nc(S(=O)(=O)Nc3c(F)cccc3F)nn12 | 1.01 | 1.05 | 1.02 | 1.01 | 0.989 | 0.958 | 0.99 | 0.982 | 1.03 | 1.04
Cc1ccc(/N=C/N(C)/C=N/c2ccc(C)cc2C)c(C)c1 | 0.978 | 1.05 | 0.973 | 1.1 | 0.967 | 1.01 | 1.11 | 1.06 | 0.946 | 1.04
CCC(C)c1ccccc1OC(=O)NC (stereo not given) | 1.02 | 0.95 | 1.01 | 1.07 | 1.01 | 1.04 | 1.09 | 1.01 | 0.971 | 1
Fc1ccc(Oc2ccnc3cc(Cl)cc(Cl)c23)cc1 | 1.03 | 1.07 | 1.02 | 1.06 | 1.07 | 1.01 | 1.06 | 0.992 | 1.01 | 0.975
CC(C)(C)[C@@H](O)[C@H](Oc1ccc(Cl)cc1)n1cncn1 | 1.02 | 0.598 (active) | 0.991 | 0.991 | 0.989 | 0.963 | 0.953 | 1.05 | 1.02 | 1.08
CCOC(=O)OC1=C(c2cc(C)ccc2C)C(=O)N[C@]12CC[C@@H](OC)CC2 | 1 | 1.11 | 0.998 | 1.02 | 1.02 | 0.981 | 1.09 | 0.952 | 0.987 | 1.04
CCCCOC(=O)[C@H](C)Oc1ccc(Oc2ccc(C#N)cc2F)cc1 | 1.02 | 0.985 | 1.08 | 1.07 | 0.967 | 1.06 | 1.17 | 1.07 | 1 | 1.1
CCOP(=S)(OCC)Oc1nc(Cl)c(Cl)cc1Cl | 0.989 | 1.04 | 1.01 | 1.05 | 0.991 | 1.06 | 1.08 | 0.929 | 0.993 | 1.07
CNC(=O)c1cc(C#N)cc(C)c1NC(=O)c1cc(Br)nn1-c1ncccc1Cl | 0.944 | 0.962 | 0.986 | 1.01 | 0.976 | 1.06 | 1.06 | 0.961 | 0.982 | 1.05
CCCC1COC(Cn2cncn2)(c2ccc(Cl)cc2Cl)O1 (stereo not given) | 0.954 | 1.08 | 0.967 | 1 | 0.914 | 0.987 | 1.02 | 0.931 | 0.944 | 1.11
CCCSP(=O)(OCC)Oc1ccc(Br)cc1Cl (stereo not given) | 1.01 | 1.12 | 1.08 | 1.1 | 0.975 | 1.01 | 1.04 | 0.931 | 0.955 | 1.09
CC1(C)C(C=C(Cl)Cl)C1C(=O)OC(C#N)c1cccc(Oc2ccccc2)c1 (stereo not given) | 0.983 | 0.942 | 1.06 | 1.06 | 1.04 | 1.02 | 1 | 1.15 | 1.01 | 1.03
CCc1cnc(C2=NC(C)(C(C)C)C(=O)N2)c(C(=O)O)c1 (stereo not given) | 0.973 | 0.912 | 0.944 | 1.01 | 0.967 | 1.01 | 1.04 | 0.975 | 0.958 | 1.03
Cc1cc(C)nc(Nc2ccccc2)n1 | 0.979 | 0.925 | 0.956 | 1.03 | 0.947 | 0.99 | 1.03 | 0.868 | 0.937 | 0.984
COP(=S)(OC)Oc1nc(Cl)c(Cl)cc1Cl | 1.04 | 1.06 | 1.08 | 1.09 | 1.03 | 1.06 | 1.12 | 0.8 | 0.998 | 1.06
O=C(NC(=O)c1c(F)cccc1F)Nc1ccc(Cl)cc1 | 0.965 | 1.06 | 1.01 | 1.04 | 1.02 | 1.01 | 1.05 | 1.06 | 0.988 | 1.02
CC(C)N1C(=O)N(c2ccccc2)CS/C1=N\C(C)(C)C | 0.883 | 1.05 | 0.977 | 1.02 | 0.937 | 1.03 | 1.07 | 0.931 | 0.962 | 1.05
C[N+]1(C)CCCCC1 | 0.974 | 0.972 | 0.981 | 1.02 | 1.05 | 1.04 | 1.03 | 1.02 | 1.03 | 0.999
N#Cc1c(Cl)c(Cl)c(Cl)c(C#N)c1Cl | 1.04 | 0.975 | 0.972 | 0.967 | 1 | 1.01 | 1.1 | 0.17 (active) | 0.92 | 0.0279 (active)
Cc1cc(C(C#N)c2ccc(Cl)cc2)c(Cl)cc1NC(=O)c1cc(I)cc(I)c1O (stereo not given) | 0.673 (active) | 0.846 | 0.757 (active) | 0.822 (active) | 0.883 | 0.844 (active) | 0.857 | 0.478 | 0.825 (active) | 0.0325 (active)
CCCCN(CCCC)SN(C)C(=O)Oc1cccc2c1OC(C)(C)C2 | 0.949 | 0.618 (active) | 1.03 | 1.07 | 1.01 | 1.03 | 1.18 | 0.946 | 0.977 | 0.798
ClC1C(Cl)C(Cl)C(Cl)C(Cl)C1Cl (stereo not given) | 0.987 | 1.04 | 0.993 | 0.99 | 0.982 | 1.04 | 1.02 | 0.826 | 0.97 | 0.949
